Active and inactive are the calls of the source. Rule for the calls: active = hit-call score of the fitted dose curve at least 0.9, where 1 is the maximum; inactive = score below 0.9.
How the values were obtained:
Conditions in all cases: mRNA level, 48 h; actives raise or lower the signal
[1] = read-out: Lipoprotein lipase (LPL), LPL (gene 4023); test: LTEA_HepaRG_LPL: Life Technologies and Expression Analysis (LTEA) Assay for Lipoprotein lipase (LPL) using HepaRG (AID 2283515)
Method in brief: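 Read-out is LPL transcript level by qRT-PCR, normalized to three housekeeping genes and fitted bidirectionally against the DMSO control. Human HepaRG cells received chemicals for 48 h at up to 100 uM.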

[2] = read-out: MicroRNA 122 (MIR122), gene 406906; test: LTEA_HepaRG_MIR122: Life Technologies and Expression Analysis (LTEA) Assay for MicroRNA 122 (MIR122) using HepaRG (AID 2283516); note: the transcript read is the microRNA miR-122
Method in brief: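 HepaRG, 48 h exposure, 8-pt half-log from 100 uM, 0.5% DMSO; TaqMan qRT-PCR; bidirectional fit vs DMSO.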

[3] = read-out: matrix metalloproteinase-10 (MMP10), MMP10 (gene 4319); test: LTEA_HepaRG_MMP10: Life Technologies and Expression Analysis (LTEA) Assay for matrix metalloproteinase-10 (MMP10) using HepaRG (AID 2283517)
Method in brief: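 Gain or loss of MMP10 mRNA is fitted relative to the 0.5% DMSO vehicle. The human hepatic line HepaRG receives a 48-hour serum-free exposure, in duplicate, with a maximum concentration of 100 uM.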

[4] = read-out: MYC, MYC (gene 4609); test: LTEA_HepaRG_MYC: Life Technologies and Expression Analysis (LTEA) Assay for MYC using HepaRG (AID 2283518)
Method in brief: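 MYC transcript changes, up or down relative to 0.5% DMSO, from TaqMan qRT-PCR normalized to three housekeeping genes. Human HepaRG cultures received chemicals for 48 h at eight half-log concentrations up to 100 uM, in duplicate.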

[5] = read-out: matrix metalloproteinase-3 (MMP3), MMP3 (gene 4314); test: LTEA_HepaRG_MMP3: Life Technologies and Expression Analysis (LTEA) Assay for matrix metalloproteinase-3 (MMP3) using HepaRG (AID 2283519)
Method in brief: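 HepaRG, human; 48 h dosing, 8 conc. (max 100 uM, half-log), duplicate, 0.5% DMSO. Readout: MMP3 transcript by Fluidigm TaqMan qRT-PCR, ACTB/GAPDH/POLR2A-normalised. Gain or loss fitted vs DMSO.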

[6] = read-out: Paternally Expressed 10 (PEG10), PEG10 (gene 23089); test: LTEA_HepaRG_PEG10: Life Technologies and Expression Analysis (LTEA) Assay for Paternally Expressed 10 (PEG10) using HepaRG (AID 2283520);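 for AC50: PEG10 transcript by qRT-PCR normalised to ACTB GAPDH and POLR2A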
Method in brief: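 Chemicals tested on HepaRG cells for 48 h, highest concentration 100 uM. PEG10 expression assessed by qRT-PCR relative to DMSO control.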

[7] = read-out: Nuclear factor NF-kappa-B p105 subunit (Homo sapiens) (UniProt P19838); test: LTEA_HepaRG_NFKB1: Life Technologies and Expression Analysis (LTEA) Assay for Nuclear Factor Kappa B Subunit 1 (NFKB1) using HepaRG (AID 2283521)
Method in brief: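 Differentiated human HepaRG cells in serum-free induction medium with 0.5% DMSO were exposed for 48 h to eight half-log concentrations, top 100 uM, in duplicate. NFKB1 mRNA measured by Fluidigm TaqMan qRT-PCR, normalised to ACTB, GAPDH and POLR2A; bidirectional fit versus DMSO.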

[8] = read-out: Protein phosphatase 2A (PPP2R4), PTPA (gene 5524); test: LTEA_HepaRG_PPP2R4: Life Technologies and Expression Analysis (LTEA) Assay for Protein phosphatase 2A (PPP2R4) using HepaRG (AID 2283522)
Method in brief: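 Gene-expression endpoint in HepaRG hepatic cells: 48 h treatment across eight half-log concentrations up to 100 uM in 0.5% DMSO. PPP2R4 mRNA by qRT-PCR, normalized to three endogenous control genes.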

[9] = read-out: Phosphatase and tensin (PTEN), PTEN (gene 5728); test: LTEA_HepaRG_PTEN: Life Technologies and Expression Analysis (LTEA) Assay for Phosphatase and tensin (PTEN) using HepaRG (AID 2283523)
Method in brief: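 Read-out is PTEN transcript level by multiplexed TaqMan qRT-PCR after 48 h chemical treatment of human HepaRG cultures in serum-free induction medium. Concentrations spanned 100 uM downward in half-log steps, 0.5% DMSO throughout; activity fitted in both directions against vehicle.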

[10] = read-out: solute carrier (SLC22A1), SLC22A1 (gene 6580); test: LTEA_HepaRG_SLC22A1: Life Technologies and Expression Analysis (LTEA) Assay for solute carrier (SLC22A1) using HepaRG (AID 2283524)
Method in brief: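 HepaRG (human liver line), 48 h dosing in serum-free induction medium; 8 conc., half-log down from 100 uM, 0.5% DMSO vehicle, duplicates. Endpoint: SLC22A1 mRNA, qRT-PCR, housekeeping-normalized; gain/loss fit vs DMSO.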

[11] = read-out: Pyruvate Dehydrogenase Kinase 4 (PDK4), PDK4 (gene 5166); test: LTEA_HepaRG_PDK4: Life Technologies and Expression Analysis (LTEA) Assay for Pyruvate Dehydrogenase Kinase 4 (PDK4) using HepaRG (AID 2283525)
Method in brief: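 In this multiplexed human HepaRG expression assay, cells are treated 48 h with test chemicals across an eight-point range starting at 100 uM. PDK4 mRNA changes, normalized to ACTB/GAPDH/POLR2A, are fitted in both directions relative to vehicle.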

[12] = read-out: NAD(P)H dehydrogenase [quinone] 1 (NQO1), NQO1 (gene 1728); test: LTEA_HepaRG_NQO1: Life Technologies and Expression Analysis (LTEA) Assay for NAD(P)H dehydrogenase [quinone] 1 (NQO1) using HepaRG (AID 2283526)
Method in brief: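 Human HepaRG hepatic cells received chemicals for 48 h in serum-free induction medium with 0.5% DMSO, up to 100 uM. Expression was assessed by TaqMan qRT-PCR against housekeeping controls and fitted bidirectionally against DMSO.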

[13] = read-out: Nuclear factor erythroid 2-related factor 2 (Homo sapiens) (UniProt Q16236); test: LTEA_HepaRG_NFE2L2: Life Technologies and Expression Analysis (LTEA) Assay for Nuclear factor erythroid 2-related factor 2 (NFE2L2) Transcription Factor using HepaRG (AID 2283527)
Method in brief: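 Transcript level of NFE2L2 is the read-out, measured by microfluidic TaqMan qRT-PCR and normalized to three housekeeping genes. Human HepaRG cultures received test chemical for 48 h at up to 100 uM in half-log steps. Gain or loss of signal is fitted relative to 0.5% DMSO.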

[14] = read-out: succinate dehydrogenase complex iron sulfur subunit B (SDHB), SDHB (gene 6390); test: LTEA_HepaRG_SDHB: Life Technologies and Expression Analysis (LTEA) Assay for succinate dehydrogenase complex iron sulfur subunit B (SDHB) using HepaRG (AID 2283528)
Method in brief: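 HepaRG cells (~100,000/well, plated 48 h) exposed in duplicate for 48 h in serum-free induction medium to 8-point half-log series from 100 uM in 0.5% DMSO; mRNA by qRT-PCR normalised to ACTB, GAPDH, POLR2A; bidirectional fit versus DMSO.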

[15] = read-out: Signal transducer and activator of transcription 3 (Homo sapiens) (UniProt P40763); test: LTEA_HepaRG_STAT3: Life Technologies and Expression Analysis (LTEA) Assay for Signal transducer and activator of transcription (STAT3) using HepaRG (AID 2283529)
Method in brief: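 Read-out is STAT3 mRNA level by qRT-PCR, normalized to three housekeeping genes, in human HepaRG liver cells treated for 48 h. Concentrations ran from 100 uM downward in half-log steps; curves were fitted for gain or loss relative to 0.5% DMSO.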

[16] = read-out: solute carrier (SLCO1B1), SLCO1B1 (gene 10599); test: LTEA_HepaRG_SLCO1B1: Life Technologies and Expression Analysis (LTEA) Assay for solute carrier (SLCO1B1) using HepaRG (AID 2283530)
Method in brief: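 SLCO1B1 transcript levels were quantified by TaqMan qRT-PCR using three housekeeping genes for normalization. This followed 48 h chemical exposure (100 uM top, half-log, 8 points, 0.5% DMSO) of HepaRG liver cells, with gain or loss fitted relative to DMSO.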

[17] = read-out: sulfotransferase 2A1 (SULT2A1), SULT2A1 (gene 6822); test: LTEA_HepaRG_SULT2A1: Life Technologies and Expression Analysis (LTEA) Assay for sulfotransferase 2A1 (SULT2A1) using HepaRG (AID 2283531)
Method in brief: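 Expression change of SULT2A1, by qRT-PCR with three housekeeping-gene normalization, was scored bidirectionally versus DMSO. Cells: differentiated HepaRG, dosed in duplicate for 48 h across 8 points, highest 100 µM, half-log dilution, 0.5% DMSO.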

[18] = read-out: Transforming Growth Factor (TGFA), TGFA (gene 7039); test: LTEA_HepaRG_TGFA: Life Technologies and Expression Analysis (LTEA) Assay for Transforming Growth Factor (TGFA) using HepaRG (AID 2283532)
Method in brief: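 HepaRG (human liver line), 48 h exposure, 8 conc. half-log down from 100 uM, 0.5% DMSO vehicle, duplicates; serum-free induction medium. TGFA mRNA by TaqMan qRT-PCR, ACTB/GAPDH/POLR2A normalization; gain/loss fit vs DMSO.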

[19] = read-out: Transforming Growth Factor (TGFB1), TGFB1 (gene 7040); test: LTEA_HepaRG_TGFB1: Life Technologies and Expression Analysis (LTEA) Assay for Transforming Growth Factor (TGFB1) Transporter using HepaRG (AID 2283533)
Method in brief: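 TGFB1 transcript measured by qRT-PCR with normalisation to three housekeeping genes (ACTB, GAPDH, POLR2A); human HepaRG line treated in duplicate for 48 hr with an 8-point series topping at 100 uM, 0.5% DMSO vehicle, bidirectionally fitted.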

[20] = read-out: TIMP1, TIMP1 (gene 7076); test: LTEA_HepaRG_TIMP1: Life Technologies and Expression Analysis (LTEA) Assay for TIMP1 using HepaRG (AID 2283534)
Method in brief: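 Bidirectional change in TIMP1 transcript versus 0.5% DMSO, measured by TaqMan qRT-PCR with three housekeeping genes for normalization. HepaRG human liver cells dosed 48 h in duplicate, top concentration 100 uM with half-log dilutions.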

Measured: AC50

Chain of Signal transducer and activator of transcription 3 (Homo sapiens) (P40763 whole entry, looked up): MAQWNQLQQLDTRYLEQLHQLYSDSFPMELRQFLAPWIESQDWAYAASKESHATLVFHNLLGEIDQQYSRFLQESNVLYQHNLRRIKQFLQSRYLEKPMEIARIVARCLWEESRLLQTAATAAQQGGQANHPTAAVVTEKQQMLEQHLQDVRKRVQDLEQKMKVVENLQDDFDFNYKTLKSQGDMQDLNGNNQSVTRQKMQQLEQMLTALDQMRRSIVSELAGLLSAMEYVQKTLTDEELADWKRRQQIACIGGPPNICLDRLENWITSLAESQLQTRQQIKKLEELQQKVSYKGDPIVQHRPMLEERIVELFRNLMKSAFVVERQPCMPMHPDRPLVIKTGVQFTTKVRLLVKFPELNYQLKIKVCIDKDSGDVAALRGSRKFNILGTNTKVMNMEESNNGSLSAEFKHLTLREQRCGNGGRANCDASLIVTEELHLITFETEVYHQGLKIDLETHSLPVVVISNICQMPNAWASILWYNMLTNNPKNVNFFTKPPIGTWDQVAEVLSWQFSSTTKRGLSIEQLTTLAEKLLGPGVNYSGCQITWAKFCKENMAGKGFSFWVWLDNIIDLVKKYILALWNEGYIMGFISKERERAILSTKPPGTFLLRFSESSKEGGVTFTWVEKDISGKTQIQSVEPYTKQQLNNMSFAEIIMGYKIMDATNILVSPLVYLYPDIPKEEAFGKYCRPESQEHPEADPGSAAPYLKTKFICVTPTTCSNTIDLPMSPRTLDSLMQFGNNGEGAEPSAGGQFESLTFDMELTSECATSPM
Chain of Nuclear factor NF-kappa-B p105 subunit (Homo sapiens) (P19838 whole entry, looked up): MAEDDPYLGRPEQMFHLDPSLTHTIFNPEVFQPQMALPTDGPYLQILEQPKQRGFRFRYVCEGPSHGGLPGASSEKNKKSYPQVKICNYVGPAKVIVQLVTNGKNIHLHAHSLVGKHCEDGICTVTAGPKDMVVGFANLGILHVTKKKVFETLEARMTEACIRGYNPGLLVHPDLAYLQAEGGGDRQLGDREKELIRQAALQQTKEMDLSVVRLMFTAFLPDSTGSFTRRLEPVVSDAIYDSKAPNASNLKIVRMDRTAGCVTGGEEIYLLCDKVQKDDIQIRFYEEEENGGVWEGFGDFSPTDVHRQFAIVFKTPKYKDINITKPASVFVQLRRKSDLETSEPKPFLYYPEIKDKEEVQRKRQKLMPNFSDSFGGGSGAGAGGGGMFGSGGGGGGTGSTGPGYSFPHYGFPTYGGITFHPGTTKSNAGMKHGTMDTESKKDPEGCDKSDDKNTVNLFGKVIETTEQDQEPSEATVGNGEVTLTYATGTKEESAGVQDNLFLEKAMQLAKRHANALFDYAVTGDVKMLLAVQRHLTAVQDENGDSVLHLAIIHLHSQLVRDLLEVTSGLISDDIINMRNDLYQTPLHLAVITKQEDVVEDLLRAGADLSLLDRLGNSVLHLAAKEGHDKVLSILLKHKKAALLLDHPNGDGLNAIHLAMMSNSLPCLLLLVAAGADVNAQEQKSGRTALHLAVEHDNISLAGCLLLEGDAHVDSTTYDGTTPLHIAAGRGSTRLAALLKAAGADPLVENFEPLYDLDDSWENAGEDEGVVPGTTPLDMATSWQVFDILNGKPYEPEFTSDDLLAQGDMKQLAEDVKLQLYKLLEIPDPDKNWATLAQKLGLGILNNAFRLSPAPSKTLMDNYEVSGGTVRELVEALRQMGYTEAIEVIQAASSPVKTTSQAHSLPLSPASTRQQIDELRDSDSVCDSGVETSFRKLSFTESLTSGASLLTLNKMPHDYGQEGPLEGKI
Chain of Nuclear factor erythroid 2-related factor 2 (Homo sapiens) (Q16236 whole entry, looked up): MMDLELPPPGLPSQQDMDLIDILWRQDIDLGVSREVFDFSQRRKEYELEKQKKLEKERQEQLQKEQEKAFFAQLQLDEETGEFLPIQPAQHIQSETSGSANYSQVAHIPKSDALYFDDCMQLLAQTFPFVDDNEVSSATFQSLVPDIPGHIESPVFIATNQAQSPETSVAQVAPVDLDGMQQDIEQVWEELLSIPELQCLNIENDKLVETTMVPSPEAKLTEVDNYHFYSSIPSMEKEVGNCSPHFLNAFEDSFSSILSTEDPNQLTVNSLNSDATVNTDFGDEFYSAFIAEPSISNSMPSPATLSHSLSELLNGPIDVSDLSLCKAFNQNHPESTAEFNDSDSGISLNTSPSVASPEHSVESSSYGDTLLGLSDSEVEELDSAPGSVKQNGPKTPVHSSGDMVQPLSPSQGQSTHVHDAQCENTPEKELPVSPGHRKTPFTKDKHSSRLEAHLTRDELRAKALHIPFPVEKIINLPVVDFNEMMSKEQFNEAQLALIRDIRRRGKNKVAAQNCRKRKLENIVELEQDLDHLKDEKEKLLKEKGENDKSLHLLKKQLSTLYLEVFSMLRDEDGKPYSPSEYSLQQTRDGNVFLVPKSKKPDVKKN

Cc1cc2c(cc1C(F)(F)F)N(C(=O)Nc1ccc(Oc3cccnc3C)nc1)CC2
active: [1] 80.4 µM | [2] 46 µM | [3] 26.8 µM | [10] 30.1 µM | [20] 83 µM
inactive: all other assays above

CCCCCCCCCCCC[N+](C)(C)C
inactive: [7] | [8] | [9] | [12] | [14] | [15]
active: [1] 82 µM | [2] 75 µM | [3] 82.4 µM | [4] 75.8 µM | [5] 76.4 µM | [6] 33.8 µM | [10] 91 µM | [11] 75.6 µM | [13] 76.9 µM | [16] 88.1 µM | [17] 93.5 µM | [18] 77 µM | [19] 50 µM | [20] 83.4 µM

CCCC(=O)OCCC(C)C
inactive: all assays above

CCCCCCCCOC(=O)c1cc(O)c(O)c(O)c1
inactive: all assays above

Oc1ccc2ccccc2c1
inactive: all assays above
